About 2,700 (0.9%) of roughly 300,000 compounds were called active. The entries come from a sample that favours actives as a whole. Unmarked numbers belong to inactive results.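 The calls were made as follows: active = mean inhibition of at least 30% with at least half of replicates also reaching 30%; inconclusive = no clear call, values can overlap the other calls; inactive = the rest.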
target: Golgi-associated PDZ and coiled-coil motif-containing protein (Homo sapiens) (UniProt Q9HD26); assay: blockade of CAL PDZ-reporter peptide interaction – biochemical, fluorescence polarization, untagged CAL PDZ, HTS, primary screen (AID 602252); details: purified CAL PDZ, TMR-peptide fluorescence polarization, 1 h; at 24.9 µM; active compounds read high;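 also: 0% = DMSO neutral control and 100% = excess unlabeled competitor peptide PRC23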

SMILES | inhibition
CCOC(=O)C1(c2ccccc2)CCN(CC(O)c2ccc(NC(C)=O)cc2)CC1 (stereo not given) | -0.121%
Cc1ccc(-n2c(C)cc(/C=C3\C(=O)NC(=O)N(C)C3=O)c2C)cc1C | 0.186%
CC(=O)OC1C2(CC3N4C(=O)C5(CO)SSC4(CC31O)C(=O)N5C)OC(C)C(C)(C)C2=O (stereo not given) | 1.68%
Cc1ccc(-n2c(O)c(C=NCC3CCCO3)c(=O)[nH]c2=O)c(C)c1 (stereo not given) | 62.7% (active)
Cc1ccnc(-n2c(C)cc(/C=C3\C(=O)NC(=S)N(C)C3=O)c2C)c1 | -1.9%
CC(=NCC1CCCO1)c1c(O)n(-c2ccccc2)c(=O)[nH]c1=O (stereo not given) | -0.888%
COc1ccccc1-n1c(O)c(C=NC2CC2)c(=O)[nH]c1=O | -5.85%
O=C(c1ccccc1)C(O)(CN1CCCCC1)c1ccccc1 (stereo not given) | -5.06%
Cc1cc(C=C2C(=O)NC(=O)NC2=O)c(C)n1-c1ccncc1 | 49.2% (active)
CC12CCC(O)CC1CCC1C2CCC2(C)C(C(=O)CC(O)C(F)(F)F)CCC12 (stereo not given) | -6.37%
COC1C(O)C(C)OC(OC2CCC3(C=O)C(CCC4C3CCC3(C)C(C5=CC(=O)OC5)CCC43O)C2)C1O (stereo not given) | -0.006%
CC1C(=O)OC2CCN3CC=C(COC(=O)C(C)(O)C1(C)O)C23 (stereo not given) | 56.3% (active)
CCC(C)(O)C(=O)OC1C(=O)OC2CC3C(C)=CC(=O)C(O)C3(C)C3C4(O)OCC23C1C(C)C4O (stereo not given) | -3%
CC=C(C)C(=O)OC1CCN2CC=C(COC(=O)C(O)(C(C)OC)C(C)(C)O)C12 (stereo not given) | -2.7%
CCOC(=O)CC(SP1(=S)OCC2(CCCCO2)C(C2CCCCO2)O1)C(=O)OCC (stereo not given) | 0.015%
